{"source": "the OligoGym collection"}
{"target": "TNIP2", "assay": "pooled miR-30 sensor sort-seq; sequence = guide strand", "conditions": "shRNA"}
{"sequence": "TTCAACGTGAGTCACCTTCTGT", "sensor-assay potency score (higher = more potent)": -0.171}
{"sequence": "TTCTCTTCCAACTGTCTGTTGA", "sensor-assay potency score (higher = more potent)": 0.202}
{"sequence": "TTCTGACATGAAGTCATCCTTG", "sensor-assay potency score (higher = more potent)": -0.577}
{"sequence": "TTGAATCCTACTTTGAGCCCGT", "sensor-assay potency score (higher = more potent)": 0.603}
{"sequence": "TAACAGTCGATTTTCTTCCTGC", "sensor-assay potency score (higher = more potent)": 0.411}
{"sequence": "TTTTCTCTTCCAACTGTCTGTT", "sensor-assay potency score (higher = more potent)": -0.371}
{"sequence": "TTTCTCTTCCAACTGTCTGTTG", "sensor-assay potency score (higher = more potent)": -0.51}
{"sequence": "TTTATTTTCTCTTCCAACTGTC", "sensor-assay potency score (higher = more potent)": 0.553}
{"sequence": "TATTCCATAGAACAGGATGGGG", "sensor-assay potency score (higher = more potent)": -0.938}
{"sequence": "TCCAACTGTCTGTTGAGCCGGG", "sensor-assay potency score (higher = more potent)": -0.18}
{"sequence": "TTCTTCTAGTCGCTCAGTCAGC", "sensor-assay potency score (higher = more potent)": -0.848}
{"sequence": "TTGCTCGTCACTGAAGCACTGC", "sensor-assay potency score (higher = more potent)": 0.0739}
{"target": "TNK1", "assay": "pooled miR-30 sensor sort-seq; sequence = guide strand", "conditions": "shRNA"}
{"sequence": "TAGTGCTGTCTGGCACTCCTGG", "sensor-assay potency score (higher = more potent)": -1.01}
{"sequence": "TTTGCCTTCTTTCTGTCTCCAT", "sensor-assay potency score (higher = more potent)": -0.221}
{"sequence": "TACAAAGTCGAAGTGCTCTGGC", "sensor-assay potency score (higher = more potent)": 0.534}
{"sequence": "TTTCTGTCTCCATCTATGCTTC", "sensor-assay potency score (higher = more potent)": -0.886}
{"sequence": "TAGACTTAGGCCCAGAACGTAG", "sensor-assay potency score (higher = more potent)": -0.86}
{"sequence": "TATAGCAGCTCTTTTCTTCCAA", "sensor-assay potency score (higher = more potent)": 0.014}
{"sequence": "TTTGAAGGTGCGACCATTCTGG", "sensor-assay potency score (higher = more potent)": 0.416}
